We go through 12 compounds from PubChem BioAssay (Tox21).

Molecules are shown by their SMILES. “And” between values parts separate entries of the source, which are not always exact repeats. Equal entries are not always repeated. The source made the active and inactive calls. Unless noted, the call rests on the fitted dose curve; in most records, active means well fitted curve in the direction sought with a large enough effect in the repeat runs; inconclusive means weak or mixed curves; inactive means no such curve, though single readings can be large; an effect the other way counts as inactive or inconclusive.

A short description of test [1]: qHTS assay to identify small molecule antagonists of the thyroid receptor (TR) signaling pathway - cell viability counter screen (AID 743064). Further: nearly all actives have a fitted effect of over 50% in size. Further: potency means the concentration at half of the fitted maximal effect. An outline of the steps: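 Fluorescence from CellTiter-Fluor, added after 23.5 h exposure at 37 °C, reported viability of GH3.TRE-Luc cells co-treated with compound and 1 nM T3. Measured in the same wells as the luciferase TR readout.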
Background: qHTS replaces the single test concentration by a dilution series.

Test [2] is described as follows: qHTS assay to identify small molecule antagonists of the thyroid receptor (TR) signaling pathway (AID 743065). Further: nearly all actives have a fitted effect of over 55% in size. Further: potency means the concentration at half of the fitted maximal effect. An outline of the steps: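 GH3.TRE-Luc rat pituitary cells (two TREs driving luciferase) were dosed with compound, then stimulated with 1 nM T3 (final) for 23.5 h at 37 C. ONE-Glo luminescence was the read-out, with CellTiter-Fluor fluorescence as the cytotoxicity counter-screen.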

For test [3], the system named is thyroid hormone receptor (rat, GH3 cells). Briefly: qHTS assay to identify small molecule agonists of the thyroid receptor (TR) signaling pathway (AID 743066; calls by dose curve).
Test [4] concerns the target Estrogen receptor (Homo sapiens) (UniProt P03372). Kind of test: qHTS assay to identify small molecule antagonists of the estrogen receptor alpha (ER-alpha) signaling pathway (AID 743069; active means well fitted curve in the direction sought with a large enough effect in the signal ratio in the repeat runs, not every such curve was filed as active; inconclusive means weak or mixed curves, or effect the other way; inactive means no such curve, though single readings can be large or run the other way; the % refers to the signal ratio). An outline of the steps:
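Beta-lactamase FRET fluorescence is read after 2 hr at room temperature with LiveBLAzer B/G substrate. Before that, ER-alpha-bla HEK293 cells sit 4 hr after plating, then receive compound plus 17beta-estradiol and incubate 18 hr at 37C.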

Test [5] is described as follows: qHTS assay to identify small molecule antagonists of the estrogen receptor alpha (ER-alpha) signaling pathway - cell viability counter screen (AID 743074; calls by dose curve;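 further: HEK293 cells carrying ER-alpha-UAS-bla reporter stimulated with 17beta-estradiol; nearly all actives have a fitted effect of over 45% in size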).
Test [6] has as its target Estrogen receptor (Homo sapiens) (UniProt P03372). Briefly: qHTS assay to identify small molecule agonists of the estrogen receptor alpha (ER-alpha) signaling pathway (AID 743075; calls by dose curve;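 further: HEK293 GripTite cells with ER-alpha and UAS-driven beta-lactamase reporter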; further: potency means the concentration at half of the fitted maximal effect).
Another test has as its target Aromatase (Homo sapiens) (UniProt P11511). Briefly: qHTS assay to identify aromatase inhibitors (AID 743083). Further: nearly all actives have a fitted effect of over 55% in size. Further: potency means the concentration at half of the fitted maximal effect.
Test [7] in a line: qHTS assay to identify aromatase inhibitors - cell viability counter screen (AID 743084).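 Further: cells stimulated with testosterone during compound exposure; nearly all actives have a fitted effect of over 55% in size.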 Further: potency means the concentration at half of the fitted maximal effect.
Test [8] is described as follows: qHTS assay to identify small molecule that activate the aryl hydrocarbon receptor (AhR) signaling pathway - cell viability counter screen (AID 743086).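 Further: HepG2 liver cells carrying the AhR DRE luciferase reporter; series mostly up to about 70 µM; nearly all actives have a fitted effect of over 45% in size.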 A digest of the protocol:
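HepG2-AhR-luc (HG2L7.5c1) cells, 4000/well, treated 24 h at 37 C with compound; viability measured as CellTiter-Fluor fluorescence after 30 min in the same wells as the luciferase read.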

Test [9] concerns the target Peroxisome proliferator-activated receptor gamma (Homo sapiens) (UniProt P37231). Briefly: qHTS assay to identify small molecule agonists of the peroxisome proliferator-activated receptor gamma (PPARg) signaling pathway (AID 743094; active means well fitted activation curve with a large enough effect in the signal ratio in the repeat runs, not every such curve was filed as active; inconclusive means weak or mixed curves, or effect the other way; inactive means no such curve, though single readings can be large or run the other way; the % refers to the signal ratio). A digest of the protocol:
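Agonism was assessed in a beta-lactamase reporter system, HEK293H cells with a stably integrated UAS-bla construct under PPARg control; the 17 h treatment at 37C preceded a 1 h room-temperature FRET substrate read.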

The nature of test [10]: qHTS assay to identify small molecule antagonists of the peroxisome proliferator-activated receptor gamma (PPARg) signaling pathway - cell viability counter screen (AID 743194). Further: nearly all actives have a fitted effect of over 55% in size. A digest of the protocol: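 Cytotoxicity counter screen in PPARg-bla HEK293H cells, same wells as reporter assay. Compounds plus 50 nM rosiglitazone (final) for 17 h at 37 C, then viability read by CellTiter-Glo luminescence.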

A short description of test [11]: qHTS assay for small molecule agonists of the antioxidant response element (ARE) signaling pathway - cell viability counter screen (AID 743203; calls by dose curve; further: nearly all actives have a fitted effect of over 55% in size). An outline of the steps: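 ATP content via CellTiter-Glo luminescence served as the viability measure. Cells: ARE-bla HepG2, 2,000 per well. Exposure: 16 hrs, 37C/5% CO2.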
The nature of test [12]: qHTS assay for small molecule activators of the heat shock response signaling pathway - cell viability counter screen (AID 743209). Further: nearly all actives have a fitted effect of over 50% in size. Further: potency means the concentration at half of the fitted maximal effect. A digest of the protocol:
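Compounds dissolved in DMSO were added to overnight-plated HSE-bla HeLa cells and left 5 h at 37 C. Cell viability was quantified by luminescence using CellTiter-Glo.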

The target in test [13] is Estrogen receptor (Homo sapiens) (UniProt P03372). Kind of test: qHTS assay to identify small molecule agonists of the estrogen receptor alpha (ER-alpha) signaling pathway using the BG1 cell line (AID 743079). Further: nearly all actives have a fitted effect of over 20% in size. Further: potency means the concentration at half of the fitted maximal effect.
The nature of test [14]: qHTS assay to identify small molecule antagonists of the estrogen receptor alpha (ER-alpha) signaling pathway using the BG1 cell line (AID 743080; calls by dose curve;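 further: BG1 cells stimulated with 17beta-estradiol alongside compound; series mostly up to about 70 µM; nearly all actives have a fitted effect of over 25% in size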). An outline of the steps: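 Endogenous full-length ER-alpha in BG1-Luc-4E2 cells drives a stably integrated 4×ERE luciferase gene; compounds were tested against 17beta-estradiol over 21.5 h, with luminescence and multiplexed viability fluorescence recorded.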

A short description of test [15]: qHTS assay to identify small molecule antagonists of the estrogen receptor alpha (ER-alpha) signaling pathway using the BG1 cell line - cell viability counter screen (AID 743081).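 Further: compound given together with 17beta-estradiol as the ER stimulus; series mostly up to about 70 µM; nearly all actives have a fitted effect of over 45% in size.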
Test [16] has as its target Aryl hydrocarbon receptor (Homo sapiens) (UniProt P35869). Briefly: qHTS assay to identify small molecule that activate the aryl hydrocarbon receptor (AhR) signaling pathway (AID 743085). Further: nearly all actives have a fitted effect of over 15% in size. Further: potency means the concentration at half of the fitted maximal effect.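 On activation: HG2L7.5c1 human HepG2 liver cells with stably integrated DRE-driven firefly reporter; series mostly up to about 70 µM.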 An outline of the steps:
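Cell line HG2L7.5c1 (human hepatoma, 20× DRE-luc). Plated, 5 h 37C, compound/DMSO added, 24 h 37C. CellTiter-Fluor 30 min 37C → fluorescence; then ONE-Glo 30 min RT → luminescence.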

Test [17] can be described thus: qHTS assay for small molecule activators of the heat shock response signaling pathway (AID 743210; active means well fitted activation curve with a large enough effect in the signal ratio in the repeat runs, with a control signal flat, not every such curve was filed as active; inconclusive means weak or mixed curves; the % refers to the signal ratio;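 further: HeLa cells with beta-lactamase reporter driven by heat shock elements; series mostly up to about 63 µM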). An outline of the steps:
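Beta-lactamase reporter read-out: FRET substrate fluorescence after 2.5 h at RT, following 5 h compound treatment at 37 C of HeLa cells carrying HSE-driven bla reporter; quantitative HTS format.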

Test [18] can be described thus: qHTS assay for small molecule agonists of the antioxidant response element (ARE) signaling pathway (AID 743202; active means well fitted activation curve with a large enough effect in the signal ratio in the repeat runs, not every such curve was filed as active; inconclusive means weak or mixed curves, or effect the other way; inactive means no such curve, though single readings can be large or run the other way; the % refers to the signal ratio; further: potency means the concentration at half of the fitted maximal effect). An outline of the steps:
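HepG2 ARE-bla reporter line, 2,000 cells/well; 5 h preincubation 37 C/5% CO2; compound (DMSO) 16 h 37 C; B/G FRET substrate 2 h RT; fluorescence intensity.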

Sequence of Estrogen receptor (Homo sapiens) (P03372 whole entry, looked up): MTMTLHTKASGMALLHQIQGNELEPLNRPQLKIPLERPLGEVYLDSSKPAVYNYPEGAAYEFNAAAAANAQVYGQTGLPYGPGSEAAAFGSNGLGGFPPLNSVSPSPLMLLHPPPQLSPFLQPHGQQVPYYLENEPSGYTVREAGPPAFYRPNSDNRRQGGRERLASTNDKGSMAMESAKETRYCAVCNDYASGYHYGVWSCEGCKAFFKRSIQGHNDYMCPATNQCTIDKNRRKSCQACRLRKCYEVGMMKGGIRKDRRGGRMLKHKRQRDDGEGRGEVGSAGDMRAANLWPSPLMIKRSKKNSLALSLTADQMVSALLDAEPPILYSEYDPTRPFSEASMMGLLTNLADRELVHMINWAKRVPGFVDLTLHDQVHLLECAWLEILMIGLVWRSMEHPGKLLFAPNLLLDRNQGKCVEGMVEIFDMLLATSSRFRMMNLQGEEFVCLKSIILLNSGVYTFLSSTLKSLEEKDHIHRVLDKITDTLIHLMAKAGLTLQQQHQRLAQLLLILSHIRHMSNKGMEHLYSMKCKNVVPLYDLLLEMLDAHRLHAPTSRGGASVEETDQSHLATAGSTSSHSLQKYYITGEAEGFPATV
Sequence of Aromatase (Homo sapiens) (P11511 whole entry, looked up): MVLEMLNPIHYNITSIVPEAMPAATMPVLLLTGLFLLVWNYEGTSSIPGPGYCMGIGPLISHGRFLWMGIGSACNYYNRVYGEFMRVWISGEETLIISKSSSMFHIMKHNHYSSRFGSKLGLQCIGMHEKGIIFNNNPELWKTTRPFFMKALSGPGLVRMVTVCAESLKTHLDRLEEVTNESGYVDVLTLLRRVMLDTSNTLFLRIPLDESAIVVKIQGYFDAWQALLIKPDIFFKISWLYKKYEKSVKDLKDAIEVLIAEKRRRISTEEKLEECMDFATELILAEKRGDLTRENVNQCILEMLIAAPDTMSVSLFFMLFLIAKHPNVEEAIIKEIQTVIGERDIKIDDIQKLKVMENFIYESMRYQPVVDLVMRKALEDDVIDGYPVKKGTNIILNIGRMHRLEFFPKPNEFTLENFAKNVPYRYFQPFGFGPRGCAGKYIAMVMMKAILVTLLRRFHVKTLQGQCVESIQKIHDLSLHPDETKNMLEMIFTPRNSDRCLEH
Sequence of Peroxisome proliferator-activated receptor gamma (Homo sapiens) (P37231 whole entry, looked up): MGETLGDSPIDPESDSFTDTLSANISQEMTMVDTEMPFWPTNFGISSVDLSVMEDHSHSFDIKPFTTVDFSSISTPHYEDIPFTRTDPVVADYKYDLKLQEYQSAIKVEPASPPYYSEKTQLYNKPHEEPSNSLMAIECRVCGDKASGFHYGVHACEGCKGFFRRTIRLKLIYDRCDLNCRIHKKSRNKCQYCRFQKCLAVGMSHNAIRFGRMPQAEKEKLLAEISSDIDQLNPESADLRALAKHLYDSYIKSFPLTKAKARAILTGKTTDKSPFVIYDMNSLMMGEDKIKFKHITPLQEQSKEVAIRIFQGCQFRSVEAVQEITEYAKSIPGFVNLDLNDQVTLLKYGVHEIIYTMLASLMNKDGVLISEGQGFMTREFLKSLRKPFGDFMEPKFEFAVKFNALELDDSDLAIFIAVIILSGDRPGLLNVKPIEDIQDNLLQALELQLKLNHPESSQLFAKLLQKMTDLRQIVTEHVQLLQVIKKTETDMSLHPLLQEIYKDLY
Sequence of Aryl hydrocarbon receptor (Homo sapiens) (P35869 whole entry, looked up): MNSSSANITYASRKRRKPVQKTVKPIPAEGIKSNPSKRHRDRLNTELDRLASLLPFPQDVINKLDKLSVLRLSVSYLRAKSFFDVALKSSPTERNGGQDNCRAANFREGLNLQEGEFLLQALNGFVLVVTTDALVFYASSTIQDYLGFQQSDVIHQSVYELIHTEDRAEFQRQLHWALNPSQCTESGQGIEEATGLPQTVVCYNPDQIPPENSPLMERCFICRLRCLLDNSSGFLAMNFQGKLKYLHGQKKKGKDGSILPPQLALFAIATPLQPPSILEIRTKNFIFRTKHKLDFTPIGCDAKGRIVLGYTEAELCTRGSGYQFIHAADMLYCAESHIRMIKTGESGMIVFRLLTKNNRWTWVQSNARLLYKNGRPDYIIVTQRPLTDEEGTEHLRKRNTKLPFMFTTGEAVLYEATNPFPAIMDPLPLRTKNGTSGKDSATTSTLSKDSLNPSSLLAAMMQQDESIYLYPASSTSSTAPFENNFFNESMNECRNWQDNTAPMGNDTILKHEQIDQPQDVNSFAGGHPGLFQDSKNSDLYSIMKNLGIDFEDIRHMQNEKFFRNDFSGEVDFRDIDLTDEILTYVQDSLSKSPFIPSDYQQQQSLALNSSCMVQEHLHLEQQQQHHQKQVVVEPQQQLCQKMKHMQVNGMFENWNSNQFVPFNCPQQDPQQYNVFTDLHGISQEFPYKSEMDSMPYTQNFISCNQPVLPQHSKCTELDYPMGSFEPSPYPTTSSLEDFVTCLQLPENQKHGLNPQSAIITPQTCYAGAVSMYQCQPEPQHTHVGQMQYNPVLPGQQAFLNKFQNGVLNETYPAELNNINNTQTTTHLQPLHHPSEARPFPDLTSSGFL

Regarding `CC(C)Cn1cnc2c(N)nc3ccccc3c21`, the Potency result (in test [1]; in [2]; in [4]; in test [5]; in test [6]; with Aromatase (Homo sapiens)) was “inactive” throughout. The Potency entry in [7], in test [8], in [9], in test [10], in test [11] and in test [12] was “inactive” throughout. For the same compound, the outcome in test [3] was inactive.

As for `CC1(C)CCC[C@]2(C)[C@H]3CC(=O)O[C@]3(C)CC[C@@H]12`, the Potency entry in test [1], in test [5], in test [6], in [13], in [14] and in test [15] was “inactive” throughout. In addition, the Potency result in [7], in test [16], in [8], in [9], in [10] and in [11] was “inactive” in each case. The Potency result in test [12] and in test [17] was “inactive” in each case. For the same compound, the Potency in [2] was 54.5 µM (active). For the same compound, in [3], the result was inactive.

With `Nc1ccc(Oc2ccc(Cl)cc2)cc1`, the Potency result in test [1], in test [5], in test [6], in [13], in test [15] and in [7] was “inactive” throughout. Further, the Potency entry in test [16], in [8], in test [9], in test [10], in [12] and in test [17] was “inactive” each time. The Potency in test [2] was 30 µM (active); in the test with Aromatase (Homo sapiens) it was 23.8 µM (active). For the same compound, the outcome in [3] was inactive.

On to `Cc1ccc(O)c(N)c1`, for which the Potency was 30.7 µM (active) in [1], 43.3 µM (active) in test [2] and 34.4 µM (active) in test [16]. Also, the call in [3] was inactive. Also, the Potency entry in test [5], in test [6], in [15], in test [11] and in test [12] was “inactive” throughout.

Take `C=CC(=O)OCCOC(=O)C=C`: the Potency in [1] is 61.1 µM (active); in test [2] it was 38.6 µM (active); in [6], 17.4 µM [inconclusive] (active); in [13], 1.72 µM (active); in test [7] it was 54.5 µM (active); in test [18] it was 61.1 µM (active). Besides, in test [12], the Potency is 6.92 µM (active). Moreover, the compound was classed as inactive in test [3]. Moreover, the Potency entry in test [5], in test [15], in [8] and in test [11] was “inactive” each time.

Turning to `O=C1CCCCCCCCCCCCCCCO1`, the Potency result in test [1], in test [2], in test [5], in test [6], in test [13] and in test [14] was “inactive” each time. The Potency entry (in test [15]; in the test with Aromatase (Homo sapiens); in test [7]; in [16]; in [8]; in [9]) was “inactive” each time. The Potency result in test [10], in [12] and in test [17] was “inactive” each time. For the same compound, the result in test [3] was inactive.

Consider `Cc1ccc(O)c(O)c1`, for which the Potency is 29.8 µM (active) in test [1]; 26.5 µM (active) in test [2]; 53.4 µM [inconclusive] (active) in [6]; 66.6 µM (active) with Aromatase (Homo sapiens); 29.8 µM (active) in test [16]. Besides, in [3], the compound was classed as inactive. Also, the Potency result in test [5], in [13], in test [14], in [10], in [11] and in test [12] was “inactive” throughout.

`CCC(CC)(CC(=O)Nc1cccc(/C=C/c2nc(C3CCC3)cs2)c1)C(=O)O`: the Potency result in test [1], in test [2], in test [5], in test [6], in test [13] and in test [14] was “inactive” each time. Moreover, the Potency entry (in test [15]; with Aromatase (Homo sapiens); in [7]; in test [8]; in test [10]; in test [12]) was “inactive” in each case. The Potency result in test [17] is “inactive”. Also, the compound was called inactive in test [3]. For the same compound, in test [16], the Potency is 8.41 µM (active).

With `O=[N+]([O-])c1ccc(F)c(Cl)c1`, the Potency result (in test [1]; in test [2]; in [5]; in test [15]; with Aromatase (Homo sapiens); in test [7]) was “inactive” in each case. The Potency result in [16], in [8], in test [9], in test [10], in [18] and in test [11] was “inactive” each time. Also, the Potency result in test [12] is “inactive”. In addition, the compound was called inactive in [3].

Turning to `CC1(C)[C@@H](O)CC[C@]2(C)[C@H]3C(=O)C=C4[C@@H]5C[C@@](C)(C(=O)O)CC[C@]5(C)CC[C@@]4(C)[C@]3(C)CC[C@@H]12`, the Potency in test [1] was 29.8 µM (active) and 24.1 µM (active); in test [2] it was 29.8 µM (active) and 26.6 µM (active) and 27 µM (active); in test [12], 48.4 µM (active). In [3], the compound was called inactive. Also, the Potency result (in [5]; in [6]; in test [13]; in [14]; in test [15]; in the test with Aromatase (Homo sapiens)) was “inactive” in each case. Besides, the Potency result in test [7], in test [16] and in test [9] was “inactive” each time.

Consider `CCCCCCCCCCCC(=O)OCC(C)OC(=O)CCCCC(=O)O` (centres undefined), for which the Potency result in [1], in test [2], in test [4], in test [5], in [13] and in test [14] was “inactive” in each case. Also, the Potency entry (in test [15]; with Aromatase (Homo sapiens); in test [7]; in test [16]; in test [8]; in test [10]) was “inactive” each time. The Potency entry in test [11] and in test [12] was “inactive” throughout. The call in [3] was inactive.

Regarding `Cc1ccc(-c2ccccc2)cc1`, the Potency result (in test [1]; in [2]; in [5]; in test [15]; with Aromatase (Homo sapiens); in test [7]) was “inactive” throughout. The Potency entry in test [16], in test [8], in [9], in [10], in test [18] and in test [11] was “inactive” in each case. Further, the Potency result in test [12] is “inactive”. For the same compound, the call in [3] was inactive.
